Hit rate of the full screen: of about 370,000 compounds, about 5,400 (1.5%) were called active. The sample holds actives, similar compounds and a random draw of the others, so the mix is not that of the screen. Unmarked numbers belong to inactive results.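 Rule for the calls: active = activation above the mean of all tested compounds plus 3 SD (cut at about 5.5% in these data); inactive = the rest.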

The experiment has as its system DAF-12 nuclear receptor (Haemonchus contortus). As to the kind of experiment: H. contortus DAF-12 nuclear receptor activators, primary screen, cell-based, luminescence, HEK293, lit1-tk-luc reporter (AID 652067).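 Note: 100% = response to 3 µM Δ7-dafachronic acid high control.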 As to conditions: HEK293 hcDAF-12 lit1-tk-luc reporter, at 6.8 µM, hits give high values, 0% DMSO, 100% Δ7-dafachronic acid.
For `O=C(c1cc(C2CCCCN2S(=O)(=O)c2ccccc2)on1)N1CCOCC1` (stereo not given), the activation was -0.3%. In the case of `Cn1c(=NC(=O)C2CC2)sc2cc(F)cc(F)c21` it was 7.5% (active).

For the compound `CCOC(=O)[C@]12CCCCC/C=C\1N(Cc1ccc(OC)cc1)C(=O)[C@H]2CC(=O)N1CCOCC1`, the activation was 4.16%. Take `Cc1nc2ccccc2n1CC(O)c1ccccc1` (stereo not given): the activation is 1.55%. With `O=C(OC12CCCN(C1)/C(=C/c1ccccc1)C2)c1ccco1` (stereo not given) the figure was -0.35%. With `CCC[C@H]1C(=O)CC[C@@]23CCCN2C(=O)CCC[C@@H]13` the figure was 0.52%; with `Cc1cc2c(nc1C)CCCN2C`, 1.19%. With `CC(C)C(=O)Nc1oc(-c2ccccc2)cc1C#N` the figure was -1.35%; with `COc1ccc(CN2C/C(=C/c3ccccc3)N3C(=O)C[C@@H](c4ccccc4)N=C23)c(OC)c1`, -1.56%; with `CCOC(=O)[C@]12CCCC=C1N(CCCOC)C(=O)[C@@H]2CC(=O)N1CCOCC1`, -0.67%.

As to `CC(C)(C)N1CC(c2nc3ccccc3n2Cc2ccc(F)cc2)CC1=O` (stereo not given), the activation is 0.33%.

For `COc1ccc(N2CCN(CCNS(=O)(=O)c3ccc(Cl)s3)CC2)cc1`, the activation is 0.26%. With `CCS(=O)(=O)N1Cc2ccccc2CC1C(=O)Nc1ccc(OC)cc1OC` (stereo not given) the figure was -0.97%. Consider `CS(=O)(=O)Nc1ccccc1C(=O)OCC(=O)NC1CC1`, for which the activation is 0.83%. In the case of `Cc1ccc(S(=O)(=O)C(C#N)c2nc3ccccc3nc2N2CCCC2)cc1C` (stereo not given) it was -0.94%. In the case of `O=C1CC[C@@H](COc2ccc3[nH]cc(-c4ccccc4)c3c2-c2ccccc2)N1` it was -1.8%; in that of `Cc1cccc(NC(=S)NC(=O)c2ccc(Br)o2)c1`, 6.48% (active).

For `CC(C)n1c(NCc2c[nH]c3ccccc23)nc2ccccc21`, the activation is 1.49%. As for `COC(=O)c1cc(S(=O)(=O)N2CCN(C(=O)C3CCCO3)CC2)cn1C` (stereo not given), the activation is 2.12%. On to `Nc1ccc2[nH]c(=S)sc2c1`, for which the activation is 7.75% (active). In the case of `CC(CCN1CCC(C(O)(c2ccccc2)c2ccccc2)CC1)Oc1ccc(Cl)cc1` (stereo not given) it was 4.67%; in that of `Cc1cc(C)cc(NC(=O)N2CCC(N(C)CCC(C)C)CC2)c1`, -0.86%.

As to `Cc1cc(=O)[nH]c(SCC(=O)Nc2ccc(F)cc2F)n1`, the activation is -0.74%. As to `CCS(=O)(=O)c1ccc(-c2cccc(NC(=O)c3ccc(Br)o3)c2)nn1`, the activation was 1.53%.

Turning to `O=C(CSc1nc2ccccc2nc1N1CCCCC1)N1CCN(S(=O)(=O)c2cccc([N+](=O)[O-])c2)CC1`, the activation was -0.06%.

As to `CCNc1nc(-c2cc3ccccc3o2)cs1`, the activation was 6.62% (active). For the compound `CCOc1ccc(NC(=O)COC(=O)C2CCC(=O)N2)c([N+](=O)[O-])c1` (stereo not given), the activation was 3.85%.

For the compound `CC(C)N1CCCCC(NC(=O)c2ccc3ccccc3c2)C1=O` (stereo not given), the activation is -0.97%. In the case of `COc1ccc(-n2c(SCC(=O)Nc3ccc4c(c3)OCCO4)nnc2-c2ccc(Cl)cc2)cc1` it was -1.21%; in that of `CCn1c(Cc2ccc(OC)cc2)nnc1SCC(=O)Nc1ccc(N2CCOCC2)cc1`, 0.15%; in that of `CCSC1(SCC)N=C(N)C2(C#N)C(c3ccccc3)NC(C)=CC12C#N` (stereo not given), -0.75%. Regarding `COC(=O)C1=C(C)N(Cc2ccccc2C(F)(F)F)C(=NCC2CC2)NC1c1cccc(Cl)c1` (stereo not given), the activation is -1.98%. For `N#Cc1c(NC(=O)C2CCCO2)sc2c1CCCCC2` (stereo not given), the activation was 6.65% (active). Consider `Nc1nc(Nc2ccccc2F)nc(NC2CCCCC2)c1[N+](=O)[O-]`, for which the activation is -1.49%. In the case of `O=C(O)Cn1cnc2c(NCc3ccccc3)ncnc21` it was 0.95%. With `COC(=O)c1ccc(CN2C(=O)[C@]3(OCCC=C[C@H]3C)c3c(Br)cccc32)cc1` the figure was -3.24%. For the compound `Cc1ccnc(NC(=O)C(C)N2C(=O)c3ccccc3C2=O)c1` (stereo not given), the activation is -0.09%.

Regarding `O=C(COC(=O)c1cccc(Cl)c1)NC(=O)NCc1ccccc1`, the activation was 0.2%. In the case of `COc1ccc(-n2nnnc2-c2nc3ccccc3s2)cc1` it was 9.22% (active).

Consider `CN[C@H]1C[C@H]2c3[nH]c4c(-c5ccccc5)cccc4c3CCN2C(=O)[C@H]1[C@H](C)O`, for which the activation is 0.81%.

In the case of `O=C(c1cnn(-c2ccc(Cl)cc2)c1)c1ccccc1O`, the activation was 6.75% (active). With `C=CCN(C(=O)[C@@H](CCCC)[C@@H](O)c1ccc(Cl)cc1)c1ccccc1` the figure was -1.78%. In the case of `O=C(c1ccncc1)N1CC[C@H]2[C@H](CCCN2Cc2ccc(F)cc2)C1` it was -1.38%; in that of `COc1cc(/C=C/C(=O)OCC(=O)NCCCc2ccccc2)ccc1O`, -0.23%; in that of `O=C(O)CN1c2cccc3cccc(c23)S1(=O)=O`, 7.97% (active).

As to `CC(C)[C@H]1COCCS(=O)(=O)N1Cc1ccccc1-c1cccc2c1sc1ccccc12`, the activation was 1.38%. In the case of `COc1cc(/C=C(\C#N)C(=O)Nc2ccc3ccccc3c2)c([N+](=O)[O-])cc1OC` it was 5.84% (active). Take `Cc1ccc(N2C(=O)C(NC(=O)c3c(F)cccc3F)(C(F)(F)F)C3=C2CC(C)(C)CC3=O)cc1` (stereo not given): the activation was -1.79%. In the case of `c1cncc(CNc2ccnc(-c3ccc4c(c3)OCO4)n2)c1` it was 0.49%; in that of `Cc1noc(C)c1/C=N/Nc1ccc2ccccc2n1`, 7.4% (active). In the case of `CC[C@@H](CCC(=O)N(c1ccccc1)c1ccccc1)C1CC1` it was -2.66%. With `CCCCCCCCN1C(=O)[C@@H](CC(=O)NCc2ccccc2)C[C@@]2(C(=O)OC)C1=C[C@H](C(C)(C)C)O[C@@H]2C`, the activation is 1.65%. With `COc1ccc(-c2cc3ncccc3cn2)cc1` the figure was 7.99% (active). Consider `Clc1ccccc1-c1cc(COc2ccc3ccccc3c2)no1`, for which the activation was -2.26%. With `CN1C(=O)C(Br)(Br)CC1c1cccnc1` (stereo not given) the figure was 0.36%; with `CCCCN1CCN(C(=O)c2ccc3c(c2)NC(=O)C(C)(C)O3)CC1`, 0.06%. With `COc1ccc(-c2cc(-c3nnc(SCc4ccc([N+](=O)[O-])cc4)n3N)[nH]n2)cc1`, the activation was -4.71%. With `CC(C)c1ccc(/C=C2\NC(=O)NC2=O)cc1` the figure was -2.26%; with `Cn1c(SCc2nc3ccccc3s2)nnc1-c1ccc2c(c1)OCO2`, 3.52%. With `Cc1c(Cl)cccc1NC(=O)NCCCN1CCCC1=O` the figure was -0.07%. In the case of `Cc1ccc(N/C=C/C(=O)c2ccccc2)cc1C` it was 15% (active). For the compound `COc1ccccc1CCn1cnc(-c2ccccc2)c1C(C)C`, the activation is 0.67%. With `COCn1c(C(O)c2ccccc2)cc2ccccc21` (stereo not given) the figure was 6.22% (active); with `COc1cc(NC(=O)COC(=O)CSc2ccc3ccccc3c2)c(C)cc1[N+](=O)[O-]`, 2.93%; with `O=S(=O)(c1cccs1)N1CCCc2nc(-c3ccc(Br)cc3)ccc21`, -0.17%. In the case of `CC(NCc1ccco1)C(=O)N1CCCCC1` (stereo not given) it was 0.18%; in that of `Clc1ccc(-c2cc(-c3ccccn3)on2)c(Cl)c1`, 12.3% (active). With `Cc1cccc(N2CCN(C(=O)c3cccc(S(=O)(=O)N4CCc5ccccc5C4)c3)CC2C)c1` (stereo not given), the activation is -2.28%. In the case of `O=C(OCC(=O)c1c[nH]c2ccccc12)c1cccc(O)c1` it was 8.68% (active); in that of `C=CCN1C(C(=O)OC)CN(Cc2cn(Cc3ccccc3)nn2)CCS1(=O)=O` (stereo not given), 1.4%. In the case of `CN(CCc1ccccc1)C(=O)Cn1nc(-c2ccccc2)ccc1=O` it was -1.21%; in that of `CCOC(=O)C1CCN(C(=O)C(C)(C)NC(=O)Nc2ccc(F)c(F)c2)CC1`, -0.52%.

For the compound `CNc1ccc([N+](=O)[O-])cc1C(=O)O`, the activation was -0.16%.

Consider `COC(=O)[C@]12C[C@H](CC(=O)NCCCCc3ccccc3)C(=O)N(Cc3ccc4c(c3)OCO4)C1=C[C@H](C(C)(C)C)O[C@@H]2C`, for which the activation was 2.01%. With `Cc1csc(SCC(=O)Nc2ccc(C)c(S(=O)(=O)N(C)C)c2)n1` the figure was -0.11%; with `CCC(=O)Nc1ccc2c(c1)C(=O)N(C)[C@H]1CC[C@H](CC(=O)NCCOC)O[C@@H]1CO2`, -0.71%.

With `O=C(N=C1SC2CS(=O)(=O)CC2N1c1cc(Cl)ccc1Cl)C1CC1` (stereo not given), the activation is -1%.

As to `CC(C)c1ccc(C(=O)NCCCc2ccccc2)cc1`, the activation is 2.26%.

Consider `COCc1[nH]nc2c1C(c1ccccc1)N(c1ccccc1)C2=O` (stereo not given), for which the activation was -0.15%. With `CC(C)C(=O)Nc1ccc2c(c1)oc1ccccc12` the figure was 6.7% (active); with `COc1cccc(C(NC(C)=O)c2nc(-c3cnc4ccccc4c3)cs2)c1` (stereo not given), -2.08%. With `Cc1ccc(CSc2nnc(SCC(=O)NN=Cc3cc(Br)ccc3F)s2)cc1` the figure was -0.88%. In the case of `COc1ccc(-c2cn3ccc(C)cc3n2)cc1` it was 7.15% (active); in that of `Cc1sc2nc(SCC(=O)c3ccc(O)c(O)c3)n(Cc3ccco3)c(=O)c2c1C`, -0.45%. Turning to `CC(C)CNS(=O)(=O)CC1NCCc2ccccc21` (stereo not given), the activation is -2.97%. In the case of `COC(=O)c1cc(S(=O)(=O)N2CCN(c3ccccc3C)CC2)cn1C` it was -0.73%; in that of `N#CC(=C1CCCC1)c1nc(-c2ccc(Cl)cc2)cs1`, -0.23%. As for `O=C(C1CCN(S(=O)(=O)c2ccccc2)CC1)N1CCN(C2CCCCC2)CC1`, the activation is -1.68%. Consider `Cc1ccc(-c2csc(-c3c[nH]c4ccccc34)n2)cc1`, for which the activation is 6.08% (active). With `CC(C)CNC(=O)OCc1cn(Cc2ccc(F)cc2)nn1` the figure was -2.06%.
